Compounds without any hit were thinned out: in the full panel of roughly 83,000, 20% have a hit.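 Each cell line was grown in a 96-well plate and treated with one concentration of compound for 48 hours. Values below 10 were considered active.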 A number with no mark means an inactive call. Active and inactive are the calls of the source.

The text below walks through data of PubChem BioAssay (NCI).

Test systems include SR leukemia; RPMI-8226 leukemia; OVCAR-8 ovarian; OVCAR-5 ovarian; OVCAR-4 ovarian; SK-OV-3 ovarian; IGROV1 ovarian; HS 578T breast; NCI/ADR-RES ovarian.
Holding throughout (test): NCI-60 one-dose screen, 48 h (100 = growth as untreated, 0 = no growth, -100 = all killed)
Common to all, as to details: 10 µM unless noted

Take `CS(=O)(=O)c1nccc(-c2c(-c3cccc(OCc4ccc(Cl)c(C(F)(F)F)c4)c3)nc3sccn23)n1`: the growth was 9.33% (active) with SR leukemia; -16.8% (active) with RPMI-8226 leukemia; 99.3% in the assay with OVCAR-8 ovarian; 101% in the assay on OVCAR-5 ovarian; 71.9% with OVCAR-4 ovarian; 104% in the assay with SK-OV-3 ovarian. Also, the growth in the assay with IGROV1 ovarian was 34.1%; with HS 578T breast, 41.1%; in the assay on NCI/ADR-RES ovarian, 98.2%.
For `CCCCCCCCCCCC(=O)NC(C)(C)C(=O)N1CCCC1C(=O)NC(C)(C)C(=O)NC(C)(C)C(=O)N1CCCC1C(=O)NC(C)(C)C(=O)NC(C)(C)C(=O)N1CCCC1C(=O)NC(C)C(=O)NCCC(=O)NC(C)C(=O)NC(C)(C)C(=O)NC(C)(C)C(=O)NC(C)(C)C(=O)NCCC(=O)NC(C)(C)C(=O)NC(C)(C)C(=O)NC(C)(C)C(=O)NC(C)C(=O)NCCC(=O)O` (centres undefined), the growth is -61.5% (active) in the assay with SR leukemia; -54.4% (active) with RPMI-8226 leukemia; -93.4% (active) in the assay with OVCAR-8 ovarian; -95.4% (active) in the assay on OVCAR-5 ovarian; -94.5% (active) in the assay on OVCAR-4 ovarian; -96.9% (active) in the assay with SK-OV-3 ovarian. Further, the results for the growth with IGROV1 ovarian, in the assay with HS 578T breast and with NCI/ADR-RES ovarian were -93.8% (active), -69.8% (active) and -80.9% (active), respectively.
For `C#C[C@]1(O)CC[C@H]2[C@@H]3CC=C4c5sc(N6CCN(C)CC6)nc5CC[C@]4(C)[C@H]3CC[C@@]21C`, the growth in the assay on SR leukemia was 4.08% (active); in the assay with RPMI-8226 leukemia, -13.3% (active); in the assay with OVCAR-8 ovarian it was 74.2%; with OVCAR-5 ovarian it was 69.5%; with OVCAR-4 ovarian, 75.6%; with SK-OV-3 ovarian, 54%. In addition, the growth in the assay on IGROV1 ovarian was 63.2%; in the assay on HS 578T breast, 59.8%; in the assay on NCI/ADR-RES ovarian, 36.8%.
As for `O=C(CCCCCCN1CC(=O)N2[C@@H](c3ccccc3Br)c3[nH]c4ccccc4c3C[C@H]2C1=O)NO`, the growth in the assay with SR leukemia was 14%; in the assay with RPMI-8226 leukemia it was 12%; with OVCAR-8 ovarian, 34.1%; in the assay on OVCAR-5 ovarian, 50.9%; in the assay on OVCAR-4 ovarian, 88.1%; in the assay with SK-OV-3 ovarian it was 75.5%. The figures for the growth with IGROV1 ovarian, in the assay on HS 578T breast and in the assay on NCI/ADR-RES ovarian were 48.3%, 59.6% and 83.7%, respectively.
Take `CN1CCN(c2ccc(Nc3nc(NCCNS(=O)(=O)c4ccc5ccccc5c4)c4sccc4n3)cc2)CC1`: the growth was -21.3% (active) in the assay on SR leukemia; 49.8% in the assay with RPMI-8226 leukemia; 60.3% in the assay on OVCAR-8 ovarian; 90.1% with OVCAR-5 ovarian; 82.3% in the assay with OVCAR-4 ovarian; 128% in the assay with SK-OV-3 ovarian. For the same compound, the growth with IGROV1 ovarian was 82.3%; in the assay with HS 578T breast, 75%; in the assay with NCI/ADR-RES ovarian, 90.3%.
Regarding `CCN(CC)c1ccc(/C=N/NC(=O)c2ccc(NS(C)(=O)=O)cc2)c(O)c1`, the growth with SR leukemia is 10.6%; in the assay on RPMI-8226 leukemia, 15.8%; in the assay on OVCAR-8 ovarian, 12%; in the assay with OVCAR-5 ovarian it was 46%; with OVCAR-4 ovarian it was 31.3%; in the assay with SK-OV-3 ovarian it was 34.2%. Also, the growth is 20.3% in the assay with IGROV1 ovarian, 55.7% in the assay on HS 578T breast and 36.9% in the assay with NCI/ADR-RES ovarian.
For the compound `COc1ccc(C2C(C#N)=C(/N=C/c3ccc(Cl)cc3)Oc3c2sc2c(C)cccc32)cc1` (centres undefined), the growth with SR leukemia was 16.5%; in the assay on RPMI-8226 leukemia, 22.6%; in the assay with OVCAR-8 ovarian, 23.4%; with OVCAR-5 ovarian, 34.9%; in the assay with OVCAR-4 ovarian, 76.5%; in the assay with SK-OV-3 ovarian it was 42.8%. Moreover, the growth in the assay on IGROV1 ovarian was 23.6%; with HS 578T breast, -4.66% (active); in the assay with NCI/ADR-RES ovarian, 11.2%.
Regarding `Cn1c2nc3ccccc3c-2cc2ccccc21`, the growth in the assay on SR leukemia is 18.7%; with RPMI-8226 leukemia it was 54.9%; with OVCAR-8 ovarian, 32.8%; in the assay with OVCAR-5 ovarian it was 48%; in the assay with OVCAR-4 ovarian it was 50%; in the assay with SK-OV-3 ovarian it was 48.9%. The growth is -10.8% (active) in the assay with IGROV1 ovarian, 55.9% in the assay with HS 578T breast and 42.6% in the assay on NCI/ADR-RES ovarian.
For `C#C[C@]1(O)CC[C@H]2[C@@H]3CC=C4c5sc(NCc6ccccc6)nc5CC[C@]4(C)[C@H]3CC[C@@]21C`, the growth is 3.34% (active) in the assay on SR leukemia; -25.3% (active) with RPMI-8226 leukemia; 65.2% in the assay with OVCAR-8 ovarian; 84% in the assay on OVCAR-5 ovarian; 73.6% with OVCAR-4 ovarian; -10% (active) with SK-OV-3 ovarian. The growth with IGROV1 ovarian is 76.8%; in the assay on HS 578T breast, -4.78% (active); in the assay on NCI/ADR-RES ovarian, 72.4%.
On to `FC(F)(F)c1cc(Br)cc(-c2cc(-c3ccc4c(c3)OCCO4)[nH]n2)c1`, for which the growth in the assay on SR leukemia is 20.8%; in the assay with RPMI-8226 leukemia, 22.5%; in the assay on OVCAR-8 ovarian, 19.7%; in the assay on OVCAR-5 ovarian, 48.8%; in the assay with OVCAR-4 ovarian it was 75.6%; in the assay on SK-OV-3 ovarian, 52.5%. Further, the growth in the assay with IGROV1 ovarian is 20.8%; in the assay on HS 578T breast, 41.4%; with NCI/ADR-RES ovarian, 9.71% (active).
For `O=C(CCCCCC/C=C\c1csc(Br)n1)NO`, the growth in the assay on SR leukemia is 50.6%; in the assay on RPMI-8226 leukemia, 53.9%; with OVCAR-8 ovarian, 76%; in the assay with OVCAR-5 ovarian it was 80.1%; in the assay on OVCAR-4 ovarian it was 87.5%; with SK-OV-3 ovarian, 95.1%. Besides, the growth is 81.9% in the assay with IGROV1 ovarian, 87.1% in the assay on HS 578T breast and 64.6% in the assay with NCI/ADR-RES ovarian.
